Screening results (PubChem BioAssay)
Shown are actives, neighbours in structure and some others; about 19% of the full set was active somewhere.
SARS PLpro yeast: inhibitors of SARS-CoV papain-like protease in yeast; AID 485353; Potency, µM (top dose mostly 32.9 µM), without a hit: at the top dose activity, positive = growth rescue, usual class: activators; S. cerevisiae expressing SARS-CoV PLpro, growth rescue; 0.19% of 330,000 active; calls by dose curve; further: potency means the concentration at half of the fitted maximal effect; 0% is about no effect; nearly all actives have a fitted effect of over 55% in size
Pf growth 96h: inhibits malaria parasite growth, 96 h | P. falciparum luciferase reporter growth, 96 h | Potency, µM (top dose mostly 28.7 µM), without a hit: at the top dose activity change, negative = inhibition, usual class: inhibitors | 6.9% of 320,000 active | AID 504834; further: potency means the concentration at half of the fitted maximal effect; on the % scale 0 is the no-effect control and ±100 the full control effect
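Readout is luminescence from an integrated firefly luciferase in P. falciparum. Red cells, 2% hematocrit and 0.05% parasitemia final, were cultured with compound through two parasite generations (96 hours) at 37 C, 5% CO2.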
Pf growth 48h: inhibits P. falciparum growth in the first generation, 48 h. P. falciparum luciferase growth in erythrocytes, 48 h. Potency, µM (doses to about 28.7 µM), inactives show at the top dose activity change, negative = inhibition, actives largely listed as inhibitors. 5.9% of 310,000 active. AID 504832; further: potency means the concentration at half of the fitted maximal effect; on the % scale 0 is the no-effect control and ±100 the full control effect
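Luciferase-expressing parasites in RBCs, 2% Hct / 0.1% parasitemia final; RPMI 1640 + 0.5% Albumax; 37 C, 5% CO2, one generation; luminescence read-out, lower signal = inhibition.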
AMA1-RON2 inh: AMA1-RON2 (P. falciparum) interaction inhibition | 0.2% of 360,000 active | Potency, µM (series often up to 58.2 µM), inactives show at the top dose activity change, negative = inhibition, usual class: inhibitors | AID 720542 | AlphaScreen AMA1-biotinylated RON2 peptide binding;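 further: potency means the concentration at half of the fitted maximal effect; 0% = vehicle wells and -100% = peptide control; nearly all actives have a fitted effect of over 45% in size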
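AMA1 (3D7) with his tag at 25 nM final met compounds first, then biotinylated RON2 peptide at 25 nM; detection used donor plus acceptor beads, 10 µg/mL apiece, read by AlphaScreen after 30 min at room temperature.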
Shiga toxin inh: Shiga toxin inhibition. Vero cells, Shiga toxin protein synthesis inhibition reporter. inhibition, % at 38.7 µM. 9.2% of 290,000 active. AID 2315; in the data active means inhibition mostly above about 28%, no sharp cut-off; inactive means mostly below about 43%; further: 0% is about no effect
Cycloheximide cs: affects cycloheximide protein synthesis inhibition readout, counter-screen; 12% of 300,000 active; cell reporter, cycloheximide protein synthesis inhibition counterscreen; max response, %; in the data active means max response mostly above about 13%, no sharp cut-off; inactive means mostly below about 14%; further: read at 38.3 µM for the half of the compounds with a filed dose; 0% is about no effect
An asterisk follows results filed as active; ? = inconclusive; nt = not tested or not shown; [ ] = another dose, or the depositor's remark. Unless noted, the call rests on the fitted dose curve; in most records, active means well fitted curve in the direction sought with a large enough effect; inconclusive means small, poorly fitted or top-dose-only effect, or another doubt; inactive means no such curve, though single readings can be large; an effect the other way counts as inactive or inconclusive.

SMILES	SARS PLpro yeast	Pf growth 96h	Pf growth 48h	AMA1-RON2 inh	Shiga toxin inh	Cycloheximide cs
CCN(CC)c1ccc(N=Cc2c(O)n(CCc3ccc(OC)c(OC)c3)c(=O)[nH]c2=O)cc1	8.1%	10.4µM*	7.38µM*	-12.3%[2.32 µM]	7.0	11.3
COc1cccc(CCc2ccccc2OCC(CN(C)C)OC(=O)CCC(=O)O)c1 (centres undefined)	nt	3.38µM*	4.78µM*	nt	nt	nt
CCn1c(C)nc2cc(C(=O)N3N=C(CCOC)CC3(O)C(F)(F)F)ccc21 (centres undefined)	1.4%	?	8.6%	102.1%	27.1	12.8
COc1ccc2c(c1)sc1nc(=O)ccn12	-0.4%	?	42.2%	1.5%	nt	-2.2
COc1ccc(OC)c(NC(=O)CSc2ccc(-c3cccnc3)nn2)c1	-6.0%	?	-22.6%	3.1%	-4.4	-2.4
CCOC(=O)C1(Cc2ccc(OC)cc2)CCN(C(=O)CCc2cnccn2)CC1	1.3%	-2.7%	-14.2%	-11.0%	35.6	13.6*
CCc1nc2ccc(C(=O)NCCOc3ccc(OC)cc3)cn2c1N(C)Cc1nccn1C	nt	nt	nt	-5.6%	nt	nt
CNC(=S)N(C1=NCC(c2ccc([N+](=O)[O-])cc2)S1)c1ccccc1 (centres undefined)	14.7%	13.1µM*	-32.5%	-28.3%	55.5*	38.9*
CCCCCCC(=O)Nc1ccc(Cl)cn1	nt	nt	58.9%	21.7%	100.2*	32.0*
COc1ccc(NC(=O)c2ccc(-c3ccc(-c4noc(C)n4)cc3C)cc2)cc1N1CCN(C)CC1	nt	2.62µM*	3.29µM*	?	nt	nt
CN(C)c1ccc(/C=C/c2ccc3c4ccccc4ccc3[n+]2-c2ccccc2)cc1	-17.1%	?	8.28µM*	11.2µM*	-18.2	-2.6
COc1ccc(C(C)(NC(C)=O)c2nc(-c3cccc(F)c3)cs2)cc1 (centres undefined)	nt	nt	nt	-2.9%	nt	nt
CC(=O)Nc1ccc(C(=O)OCC(=O)NC2CCCCCC2)cc1	nt	nt	nt	6.7%	nt	nt
CCOCCCNC(=S)Nc1ccc(S(N)(=O)=O)cc1	11.8%	12.7%	2.1%	14.6%	-4.1	7.4
O=C(Nc1nc(-c2ccc(Cl)s2)cs1)c1cccs1	-20.0%	-17.8%	?	13.2%	98.0*	29.7*
CCOC(=O)N/N=C1\CCc2ccccc21	-0.7%	66.1%	79.3%	-3.7%	73.1*	37.9*
CCOC(=O)c1c(NC(=O)CN2CCCc3ccccc32)sc(C(C)=O)c1C	18.5%	-20.7%	-11.8%	-1.3%	47.7	-0.6
CC(C)(C)c1ccc(C(=O)Nc2ccc(C(=O)N3CCOCC3)cc2)cc1	1.8%	?	?	-1.7%	8.1	-1.8
COc1ccc2c(c1)sc(=N)n2C	-9.4%	3.7µM*	?	1.5%	-13.1	-6.4
CC(=O)N1CCC(N(C(=O)Nc2ccc(C)c(C)c2)C2CCCC2)CC1	1.0%	nt	15.8%	?	0.6	13.8*
C=CCn1c(=O)c2ccccc2n2c(SCC(=O)Nc3sc(C)c(CC)c3C(=O)OCC)nnc12	-2.5%	11.7%	12.2%	-4.4%	-6.8	-2.1
CC(=O)N(Cc1ccco1)Cc1cc2cccc(C)c2n2nnnc12	-1.2%	?	-14.9%	nt	-6.6	-3.0
Cn1cnc(S(=O)(=O)N2CCCCC2c2cc(C(=O)Nc3ccc(F)c(Cl)c3)no2)c1 (centres undefined)	nt	nt	nt	0.4%	nt	nt
O=c1[nH]c2cccnc2n1Cc1ccccc1	7.8%	nt	15.7%	1.9%	-8.6	2.0
Cc1nc2c(-c3ccc(F)cc3)cnn2c(N)c1-c1ccccc1	-10.8%	-51.6%	4.5%[0.00184 µM]	138.7%	140.5*	59.3*
C=CCNC(=S)NNC(=O)c1ccc(=O)n(Cc2ccccc2)c1	-1.4%	37.1%[5.75 µM]	-16.9%	55.1%	-16.9	0.3
CCn1c(CNc2ccc(Cl)cc2)nnc1SCC#N	-0.1%	2.94µM*	9.1%	-5.7%	-9.3	-1.3
O=C(O)C1CC=CCC1C(=O)Nc1cccnc1 (centres undefined)	-0.9%	85.6%	9.28µM*	-7.0%	3.4	-1.9
